Laboratory results from PubChem BioAssay.
Active and inactive are the calls of the source.

Legend:
[1] = test system: Plasmodium falciparum Sir2 (PF13_0152, Sir2A); test: pfSir2 binders on small-molecule microarrays, primary screen, biochemical, small-molecule microarray, 635 nm fluorescence (AID 1098); conditions: small-molecule microarray binding, fluorescence 635 nm; higher = more signal;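 also: score merges spot fluorescence intensity with its signal-to-noise ratio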
[2] = small-molecule microarray binders of probe aDKK1, primary screen, biochemical, biotinylated probe, 635/667 nm fluorescence (AID 1099); conditions: higher = more signal;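 also: score merges 667nm spot fluorescence with signal to noise across triplicate slides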
[3] = small-molecule microarray binders of probe aCHRDL2, primary screen, biochemical, biotinylated probe, 635/667 nm fluorescence (AID 1100); conditions: higher = more signal
[4] = splicing luciferase reporter signal modulators, primary screen, spliceosome inhibition project, cell-based, HEK293, splice +/- reporter (AID 1101); conditions: luminescence, 24 h, higher = more signal, called active from +8 up or from −8 down;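 also: HEK293 cells carrying a splicing-competent luciferase reporter gene; test concentration not given here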
[5] = biological target: Fibroblast growth factor 10 (Homo sapiens) (UniProt O15520); test: FGF10 binders on small-molecule microarrays, primary screen, biochemical, small-molecule microarray, 635 nm fluorescence (AID 1102); conditions: FGF10 binding, fluorescence 635 nm, higher = more signal
[6] = test system: glycogen synthase kinase-3 (GSK3A per assay name; protocol says GSK3B); test: GSK3 binders on small-molecule microarrays, primary screen, biochemical, small-molecule microarray, 635 nm fluorescence, GSK3A (AID 1103); conditions: small-molecule microarray binding, fluorescence 635 nm; higher = more signal; also: the record names both GSK3A and GSK3B
[7] = biological target: Epidermal growth factor receptor (Homo sapiens) (UniProt P00533); test: EGFR binders on small-molecule microarrays, primary screen, biochemical, small-molecule microarray, 635 nm fluorescence (AID 1104); conditions: EGFR binding, higher = more signal;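 also: score merges 667 nm emission intensity with spot signal to noise over triplicate slides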
[8] = biological target: Follistatin-related protein 3 (Homo sapiens) (UniProt O95633); test: FSTL3 binders on small-molecule microarrays, primary screen, biochemical, small-molecule microarray, 635 nm fluorescence (AID 1105); conditions: FSTL3 binding, higher = more signal;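 also: score merges emission near 667 nm and signal to noise per printed spot across three slides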
[9] = biological target: Dickkopf-related protein 1 (Homo sapiens) (UniProt O94907); test: DKK1 binders on small-molecule microarrays, primary screen, biochemical, small-molecule microarray, 635 nm fluorescence scan (AID 1106); conditions: DKK1 binding, higher = more signal;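 also: score merges emission near 667 nm with signal to noise over three replicate slides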
[10] = test system: Inhibin beta A chain (activin A); test: INHBA (activin A) binders on microarrays, primary screen, biochemical, small-molecule microarray, 635 nm fluorescence scan (AID 1107); conditions: small-molecule microarray binding, higher = more signal;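 also: mouse activin A protein probed at 4.33 µg/mL on printed slides; score merges bound-protein fluorescence near 667 nm with spot signal-to-noise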
[11] = test system: Human papillomavirus type 1a protein E7 (residues 44-93); test: HPV1a E7 fragment binders on microarrays, primary screen, biochemical, small-molecule microarray, residues 44-93, 635 nm fluorescence (AID 1108); conditions: small-molecule microarray binding, fluorescence 635 nm; higher = more signal;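 also: E7 fragment applied at 1 µg/mL in TBST for 1 h at 4 C; score combines spot fluorescence with its signal to noise ratio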
[12] = modulators of HCV replicon luciferase signal, primary screen, HCV replication inhibitor project, Huh7 cells, luciferase reporter (AID 1109); conditions: 48 h, higher = more signal;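 also: huh7 hepatoma cells harbouring a luciferase neomycin HCV replicon reporter; luciferase luminescence as measure of HCV replicon replication; test concentration not given here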
[13] = biological target: Left-right determination factor 2 (Homo sapiens) (UniProt O00292); test: LEFTY2 binders on small-molecule microarrays, primary screen, biochemical, small-molecule microarray, 635 nm fluorescence scan (AID 1110); conditions: LEFTY2 binding, higher = more signal
[14] = biological target: Calmodulin-1 (Homo sapiens) (UniProt P0DP23); test: CALM1 binders on microarrays, EGTA buffer, profiling panel, biochemical, small-molecule microarray, Cy5-labelled CALM1 (AID 1111); conditions: Cy5-CALM1 binding fluorescence, higher = more signal;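 also: labelled calmodulin applied in Tris saline Tween buffer holding calcium plus EGTA and DTT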
[15] = biological target: Calmodulin-1 (Homo sapiens) (UniProt P0DP23); test: calcium-bound CALM1 binders on microarrays, profiling panel, artefact control for SMM control-protein annotation, biochemical, small-molecule microarray, Cy5-labelled CALM1, plus calcium (AID 1112); conditions: Cy5-CALM1 binding fluorescence, higher = more signal;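 also: score merges spot fluorescence with signal to noise from triplicate slides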
[16] = small-molecule microarray binders of probe aWnt5a, primary screen, biochemical, biotinylated probe, 635/667 nm fluorescence (AID 1113); conditions: higher = more signal;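 also: score merges 667 nm fluorescence intensity with signal-to-noise per printed feature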
[17] = small-molecule microarray binders of probe aShh, primary screen, biochemical, biotinylated probe, 635/667 nm fluorescence (AID 1114); conditions: higher = more signal;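 also: probe is biotin-labelled aShh protein from a stem cell growth factor screen; measures binding of labelled protein to compounds printed on the slide; score merges feature fluorescence at 667 nm with signal-to-noise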
[18] = small-molecule microarray binders of probe aNog, primary screen, biochemical, biotinylated probe, 635/667 nm fluorescence (AID 1115); conditions: higher = more signal;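 also: probe is biotinylated aNog protein used at 0.15 µg/mL for 1 h at 4 C; z-score combines 667 nm fluorescence of each spot with its signal to noise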
[19] = biological target: Torsin-1A-interacting protein 1 (Homo sapiens) (UniProt Q5JTV8); test: LAP1 binders from COS7 cell lysate, primary screen, small-molecule microarray, 635/667 nm fluorescence (AID 1116); conditions: COS7-hLAP1 lysate binding, 635 nm fluorescence, higher = more signal
[20] = biological target: Alpha-bungarotoxin (Bungarus multicinctus) (UniProt P60615); test: alpha-bungarotoxin binders on microarray, profiling panel, artefact control for SMM control protein annotation, biochemical, small-molecule microarray, Alexa647 label, 635/667 nm fluorescence (AID 1117); conditions: alpha-BTX-A647 binding fluorescence, higher = more signal
Chain of Alpha-bungarotoxin (Bungarus multicinctus) (P60615 whole entry, looked up): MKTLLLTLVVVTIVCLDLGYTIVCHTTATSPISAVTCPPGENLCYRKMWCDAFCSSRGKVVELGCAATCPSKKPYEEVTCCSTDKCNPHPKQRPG

Chain of Left-right determination factor 2 (Homo sapiens) (O00292 whole entry, looked up): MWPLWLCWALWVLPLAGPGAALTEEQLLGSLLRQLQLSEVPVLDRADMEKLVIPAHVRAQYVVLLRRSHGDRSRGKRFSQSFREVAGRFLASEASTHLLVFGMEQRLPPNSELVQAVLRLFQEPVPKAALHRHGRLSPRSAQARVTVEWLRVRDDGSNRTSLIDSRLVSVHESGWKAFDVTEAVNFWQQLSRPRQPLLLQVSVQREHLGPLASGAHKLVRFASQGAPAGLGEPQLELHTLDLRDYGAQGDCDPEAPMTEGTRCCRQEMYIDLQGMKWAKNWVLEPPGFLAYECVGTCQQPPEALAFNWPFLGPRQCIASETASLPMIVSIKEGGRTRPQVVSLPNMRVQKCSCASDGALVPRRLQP
Chain of Fibroblast growth factor 10 (Homo sapiens) (O15520 whole entry, looked up): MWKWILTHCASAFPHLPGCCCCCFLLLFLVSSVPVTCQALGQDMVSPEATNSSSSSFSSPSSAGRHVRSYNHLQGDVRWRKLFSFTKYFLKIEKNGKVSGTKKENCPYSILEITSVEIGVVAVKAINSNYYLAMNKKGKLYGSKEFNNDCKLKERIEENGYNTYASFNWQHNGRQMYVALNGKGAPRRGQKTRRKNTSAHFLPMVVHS
Chain of Torsin-1A-interacting protein 1 (Homo sapiens) (Q5JTV8 whole entry, looked up): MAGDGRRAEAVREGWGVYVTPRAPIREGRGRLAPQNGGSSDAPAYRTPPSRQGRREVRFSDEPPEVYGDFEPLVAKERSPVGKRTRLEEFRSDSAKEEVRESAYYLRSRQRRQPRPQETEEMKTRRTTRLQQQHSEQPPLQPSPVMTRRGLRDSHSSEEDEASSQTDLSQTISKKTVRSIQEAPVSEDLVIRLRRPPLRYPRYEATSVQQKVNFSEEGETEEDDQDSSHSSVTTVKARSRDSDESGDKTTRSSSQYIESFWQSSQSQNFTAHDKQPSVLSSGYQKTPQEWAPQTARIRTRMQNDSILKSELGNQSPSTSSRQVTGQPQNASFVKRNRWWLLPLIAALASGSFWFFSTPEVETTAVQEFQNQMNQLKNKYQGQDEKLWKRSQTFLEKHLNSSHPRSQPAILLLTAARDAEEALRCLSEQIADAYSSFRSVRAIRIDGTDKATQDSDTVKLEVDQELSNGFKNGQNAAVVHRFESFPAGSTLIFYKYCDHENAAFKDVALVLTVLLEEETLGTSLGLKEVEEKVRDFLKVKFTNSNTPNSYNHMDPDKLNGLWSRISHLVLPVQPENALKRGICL
Chain of Follistatin-related protein 3 (Homo sapiens) (O95633 whole entry, looked up): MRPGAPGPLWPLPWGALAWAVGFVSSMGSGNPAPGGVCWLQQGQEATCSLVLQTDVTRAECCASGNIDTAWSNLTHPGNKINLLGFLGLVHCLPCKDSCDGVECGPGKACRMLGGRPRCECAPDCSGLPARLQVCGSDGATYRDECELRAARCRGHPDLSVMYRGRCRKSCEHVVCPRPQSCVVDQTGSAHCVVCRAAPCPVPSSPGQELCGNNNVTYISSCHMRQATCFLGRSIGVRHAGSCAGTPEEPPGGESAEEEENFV
Chain of Dickkopf-related protein 1 (Homo sapiens) (O94907 whole entry, looked up): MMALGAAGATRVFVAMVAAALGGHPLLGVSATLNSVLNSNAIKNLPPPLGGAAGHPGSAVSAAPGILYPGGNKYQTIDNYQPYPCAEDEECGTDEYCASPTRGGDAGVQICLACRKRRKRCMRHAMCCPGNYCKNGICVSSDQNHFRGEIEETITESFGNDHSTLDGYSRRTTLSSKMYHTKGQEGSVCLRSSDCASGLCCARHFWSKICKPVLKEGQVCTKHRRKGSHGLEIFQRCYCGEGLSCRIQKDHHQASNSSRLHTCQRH
Chain of Epidermal growth factor receptor (Homo sapiens) (P00533 whole entry, looked up): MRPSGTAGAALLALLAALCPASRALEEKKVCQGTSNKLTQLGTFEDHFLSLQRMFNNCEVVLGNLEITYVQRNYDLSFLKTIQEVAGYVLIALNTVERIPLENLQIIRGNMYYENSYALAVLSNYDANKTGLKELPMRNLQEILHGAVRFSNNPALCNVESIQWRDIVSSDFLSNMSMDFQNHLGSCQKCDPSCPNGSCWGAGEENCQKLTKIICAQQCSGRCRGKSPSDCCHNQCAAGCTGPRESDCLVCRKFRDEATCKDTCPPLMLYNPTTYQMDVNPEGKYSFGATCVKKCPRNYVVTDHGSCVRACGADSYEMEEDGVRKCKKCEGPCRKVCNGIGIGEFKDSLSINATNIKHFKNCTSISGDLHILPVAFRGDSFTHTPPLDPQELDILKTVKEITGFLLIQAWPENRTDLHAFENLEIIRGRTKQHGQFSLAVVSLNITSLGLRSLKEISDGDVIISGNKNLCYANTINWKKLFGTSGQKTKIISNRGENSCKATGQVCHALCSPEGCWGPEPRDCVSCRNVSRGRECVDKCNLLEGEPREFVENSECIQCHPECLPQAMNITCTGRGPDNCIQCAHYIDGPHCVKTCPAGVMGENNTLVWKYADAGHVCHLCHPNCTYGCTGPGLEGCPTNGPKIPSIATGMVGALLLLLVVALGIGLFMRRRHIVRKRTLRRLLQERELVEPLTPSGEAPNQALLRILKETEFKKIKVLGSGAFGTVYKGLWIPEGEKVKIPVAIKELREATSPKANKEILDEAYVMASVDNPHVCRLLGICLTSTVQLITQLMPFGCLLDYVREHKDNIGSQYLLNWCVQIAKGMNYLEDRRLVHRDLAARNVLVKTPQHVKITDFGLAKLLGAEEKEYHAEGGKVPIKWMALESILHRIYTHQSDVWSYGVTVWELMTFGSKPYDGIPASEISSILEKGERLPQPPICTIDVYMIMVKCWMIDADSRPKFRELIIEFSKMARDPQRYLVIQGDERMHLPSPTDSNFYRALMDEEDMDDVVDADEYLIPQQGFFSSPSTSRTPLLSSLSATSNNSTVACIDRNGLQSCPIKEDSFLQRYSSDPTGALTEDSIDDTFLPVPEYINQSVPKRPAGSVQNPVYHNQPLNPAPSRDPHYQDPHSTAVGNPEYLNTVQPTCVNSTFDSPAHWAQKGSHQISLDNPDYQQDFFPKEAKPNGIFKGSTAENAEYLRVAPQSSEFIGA

Row | SMILES | composite z-score [1] | composite z-score [2] | composite z-score [3] | z-score [4] | composite z-score [5] | composite z-score [6] | composite z-score [7] | composite z-score [8] | composite z-score [9] | composite z-score [10] | composite z-score [11] | z-score [12] | composite z-score [13] | composite z-score [14] | composite z-score [15] | composite z-score [16] | composite z-score [17] | composite z-score [18] | composite z-score [19] | composite z-score [20]
1 | CCOC(=O)[C@H](CC(C)C)NC(=O)CCC1CC(OC(=O)NCc2ccc3c(c2)OCO3)CC2(CCCC(COC(=O)NCCC(C)C)O2)O1 (stereo not given in full) | 0.0402 | -0.494 | -0.36 | -0.748 (inactive) | 0.136 | -0.322 | 0.0946 | 0.115 | 0.0586 | 0.16 | -0.527 | 0.752 | 0.0162 | -0.344 | -0.365 | -0.184 | -0.283 | -0.295 | 0.0461 | 0.0789
2 | CC(CCN1CCCc2nc(C)c(C)cc21)=NO[C@@H](C)c1cn([C@H](CO)Cc2ccccc2)nn1 | 0.531 | -0.264 | -0.388 | 0.867 (inactive) | 0.817 | 0.471 | 0.666 | 0.698 | 0.928 | 1.19 | 0.425 | -0.0976 | 0.67 | -0.168 | -0.671 | -0.0199 | 0.0952 | 0.139 | 0.527 | 0.117
3 | O=C1[C@H]2[C@H]3[C@H](O)[C@H](O)CC(=NO[C@@H]4O[C@H](CO)[C@@H](O)[C@H](O)[C@H]4O)[C@@H]3CC[C@H]2C(=O)N1C[C@@H]1CCCO1 | 0.355 | -0.29 | -0.565 | -1.45 (inactive) | 0.784 | 0.839 | 0.448 | 0.738 | 0.35 | -0.808 | 1.3 | -0.682 | 0.495 | -0.158 | -0.572 | -0.28 | -0.0769 | -0.238 | -0.0974 | -0.103
4 | CC(CCN1CCCc2nc(C)c(C)cc21)=NO[C@H](C)c1cn([C@H](CO)Cc2ccccc2)nn1 | 0.721 | -0.319 | -0.395 | 0.407 (inactive) | 0.59 | 0.605 | 0.596 | 0.761 | 0.935 | 1.11 | 1.01 | -1.73 | 0.796 | -0.276 | -0.519 | -0.0704 | -0.16 | 0.029 | 0.613 | -0.207
5 | CCOC(=O)CCN1C(=O)[C@H]2[C@H]3[C@H](O)[C@H](O)CC(=NOCC(C)C)[C@@H]3CC[C@H]2C1=O | 0.816 | -0.823 | -1.74 | 0.66 (inactive) | -0.0809 | 1.06 | 0.406 | 1.04 | 1.78 | 1.28 | -0.998 | -0.488 | 1.01 | -1.92 | -1.74 | -0.284 | -0.0471 | -0.255 | -0.202 | -0.799
6 | COc1cccc([C@H](O)Cn2cc(-c3ccc(CON=C(C)C)cc3)nn2)c1 | -0.548 | -0.122 | -0.0514 | 0.62 (inactive) | 0.155 | -0.559 | -0.392 | -0.549 | -0.115 | 0.575 | -1.42 | -0.657 | 0.323 | -0.851 | -0.679 | 0.123 | -0.229 | -0.172 | 0.56 | -0.713
7 | COC(=O)[C@H](C)NC(=O)CC=C[C@@H](C)[C@@H]1C=C[C@H](O)[C@@H](CO)O1 | 0.141 | -0.607 | -1.28 | 0.386 (inactive) | 0.6 | 0.902 | 0.643 | 0.948 | 1.3 | 0.229 | 0.075 | -0.0833 | 1.14 | -0.698 | -1.35 | -0.0799 | -0.0474 | -0.0926 | 0.326 | -0.392
8 | CCCNC(=O)OC[C@H]1O[C@H](CCON=C[C@@H](C)[C@H](OCc2ccccc2)C(C)C)C=C[C@@H]1Oc1ccc(OC)cc1 | -0.369 | -0.275 | -0.228 | -1.54 (inactive) | -0.302 | -1.32 | 0.332 | -0.245 | 0.159 | 0.33 | 0.427 | -2.17 | 0.182 | -0.755 | -0.515 | -0.156 | -0.484 | -0.196 | -0.163 | 0.297
9 | O=C1C=C[C@@H](O)[C@@H]2[C@@H]3C(=O)N(Cc4ccc5c(c4)OCO5)C(=O)[C@@H]3CC[C@@H]12 | 0.382 | -0.0574 | -0.528 | -0.5 (inactive) | 0.515 | 0.719 | 0.523 | 0.579 | 0.615 | -0.513 | 0.701 | -0.322 | 0.57 | -0.112 | -0.508 | -0.147 | -0.0626 | -0.238 | -0.127 | 0.123
10 | COC(=O)[C@H](C)NC(=O)CCC1CC(OC(=O)NCCc2ccc(F)cc2)CC2(CCCC(COC(=O)NCCOc3ccccc3)O2)O1 (stereo not given in full) | 0.612 | -0.244 | -0.224 | 0.587 (inactive) | 0.762 | 1.01 | 0.538 | 0.781 | 0.652 | -0.455 | 1.36 | -0.213 | 0.781 | 1.55 | 0.236 | 0.055 | 0.123 | -0.109 | 0.928 | 0.837
11 | COC(=O)[C@H](C)NC(=O)CCC1CC(OC(=O)NCc2cccc3ccccc23)CC2(CCCC(COC(=O)NCCC(C)C)O2)O1 (stereo not given in full) | 1.41 | -0.144 | -0.391 | -0.119 (inactive) | 0.481 | 0.247 | 0.374 | 0.463 | 0.188 | 0.199 | 0.991 | -0.243 | 0.449 | -0.234 | -0.371 | -0.109 | -0.147 | -0.268 | -0.228 | -0.178
